Measurements published in the supplement of paper PMC10849652.
Targets with a hit are over-represented here; the source holds about 8,800 in all. About 0.5% of all pairs of compound and target were hits.

Assays:
Test in all cases: log2 fold change, soluble protein after heating vs DMSO (PISA); higher = thermal stabilisation; K562 lysate, 10 uM; active = over 0.2 and 3.5 SD of the protein, either way, in both replicates (recomputed)
erlotinib = compound: C#Cc1cccc(Nc2ncnc3cc(OCCOC)c(OCCOC)cc23)c1 [erlotinib]
Method in brief: (§1)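 Quantification was by TMTpro 16plex LC-MS/MS with equalised channel sums, applied to the supernatant after 21,000xg for 90 min. Samples were crude K562 extract at 1 mg/mL protein in PBS pH 7.4 with 1 mM MgCl2, treated with 10 μM compound for 30 min, heated for 3 min across 48°C-58°C, pooled and brought to 0.5% NP-40 at 4°C. Values are log-two fold changes in thermal stability relative to solvent controls, from duplicates.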

[1] = compound: C/C(=N\NC(=O)C1=CC(=CC=C1)S(=O)(=O)N2CCOCC2)/C3=C(C=CC(=C3)Cl)O
Method in brief: as §1

[2] = compound: C1=CC(=CC=C1C2=NC3=C(N2)C=C(C=C3)C(=O)N)OC4=CC=C(C=C4)Cl
Method in brief: as §1

[3] = compound: C1=CC2=C(C=CC(=C2)/C=C\3/C(=O)NC(=NCC4=CC=CS4)S3)N=C1
Method in brief: as §1

[4] = compound: C1=CC2=NC=CN=C2C=C1/C=C/3\C(=O)NC(=O)S3
Method in brief: as §1

[5] = compound: C1=CC=C(C=C1)C2=NC(=C(N2)C3=CC=NC=C3)C4=CC(=C(C=C4)Cl)O
Method in brief: as §1

[6] = compound: C1=CC=C2C(=C1)C3=NNC4=CC=CC(=C43)C2=O
Method in brief: as §1

[7] = compound: C1CCN(C1)C(=O)NC2=CC=CC(=C2)NC3=NC=C(C(=N3)NCCC4=CN=CN4)Br
Method in brief: as §1

[8] = compound: C1CN(CCC1(CC2=CC=C(C=C2)Cl)N)C3=NC=NC4=C3C=CN4
Method in brief: as §1

IRAK-1-4 Inhibitor I = compound: C1COCCN1CCN2C3=CC=CC=C3N=C2NC(=O)C4=CC(=CC=C4)[N+](=O)[O-] [IRAK-1-4 Inhibitor I]
Method in brief: as §1

Measured: log2 fold change

MLXIP (UniProt Q9HAP2)
inactive: erlotinib 0.011 | [1] 0.003 | [2] 0.027 | [3] 0.01 | [4] -0.017 | [5] 0.04 | [6] -0.011 | [7] -0.025 | [8] -0.01 | IRAK-1-4 Inhibitor I 0.003

MANEA (UniProt Q5SRI9)
inactive: erlotinib -0.079 | [1] -0.119 | [2] 0.076 | [3] 0.089 | [4] 0.027 | [5] 0.118 | [6] -0.092 | [7] -0.014 | [8] 0.016 | IRAK-1-4 Inhibitor I 0.041

MED13L (UniProt Q71F56)
inactive: erlotinib 0.048 | [1] -0.049 | [2] 0.03 | [3] 0.024 | [4] 0.034 | [5] -0.014 | [6] -0.035 | [7] 0.024 | [8] 0.013 | IRAK-1-4 Inhibitor I 0.061

MED14 (UniProt O60244)
Sequence of UniProt O60244 (O60244 whole entry, looked up): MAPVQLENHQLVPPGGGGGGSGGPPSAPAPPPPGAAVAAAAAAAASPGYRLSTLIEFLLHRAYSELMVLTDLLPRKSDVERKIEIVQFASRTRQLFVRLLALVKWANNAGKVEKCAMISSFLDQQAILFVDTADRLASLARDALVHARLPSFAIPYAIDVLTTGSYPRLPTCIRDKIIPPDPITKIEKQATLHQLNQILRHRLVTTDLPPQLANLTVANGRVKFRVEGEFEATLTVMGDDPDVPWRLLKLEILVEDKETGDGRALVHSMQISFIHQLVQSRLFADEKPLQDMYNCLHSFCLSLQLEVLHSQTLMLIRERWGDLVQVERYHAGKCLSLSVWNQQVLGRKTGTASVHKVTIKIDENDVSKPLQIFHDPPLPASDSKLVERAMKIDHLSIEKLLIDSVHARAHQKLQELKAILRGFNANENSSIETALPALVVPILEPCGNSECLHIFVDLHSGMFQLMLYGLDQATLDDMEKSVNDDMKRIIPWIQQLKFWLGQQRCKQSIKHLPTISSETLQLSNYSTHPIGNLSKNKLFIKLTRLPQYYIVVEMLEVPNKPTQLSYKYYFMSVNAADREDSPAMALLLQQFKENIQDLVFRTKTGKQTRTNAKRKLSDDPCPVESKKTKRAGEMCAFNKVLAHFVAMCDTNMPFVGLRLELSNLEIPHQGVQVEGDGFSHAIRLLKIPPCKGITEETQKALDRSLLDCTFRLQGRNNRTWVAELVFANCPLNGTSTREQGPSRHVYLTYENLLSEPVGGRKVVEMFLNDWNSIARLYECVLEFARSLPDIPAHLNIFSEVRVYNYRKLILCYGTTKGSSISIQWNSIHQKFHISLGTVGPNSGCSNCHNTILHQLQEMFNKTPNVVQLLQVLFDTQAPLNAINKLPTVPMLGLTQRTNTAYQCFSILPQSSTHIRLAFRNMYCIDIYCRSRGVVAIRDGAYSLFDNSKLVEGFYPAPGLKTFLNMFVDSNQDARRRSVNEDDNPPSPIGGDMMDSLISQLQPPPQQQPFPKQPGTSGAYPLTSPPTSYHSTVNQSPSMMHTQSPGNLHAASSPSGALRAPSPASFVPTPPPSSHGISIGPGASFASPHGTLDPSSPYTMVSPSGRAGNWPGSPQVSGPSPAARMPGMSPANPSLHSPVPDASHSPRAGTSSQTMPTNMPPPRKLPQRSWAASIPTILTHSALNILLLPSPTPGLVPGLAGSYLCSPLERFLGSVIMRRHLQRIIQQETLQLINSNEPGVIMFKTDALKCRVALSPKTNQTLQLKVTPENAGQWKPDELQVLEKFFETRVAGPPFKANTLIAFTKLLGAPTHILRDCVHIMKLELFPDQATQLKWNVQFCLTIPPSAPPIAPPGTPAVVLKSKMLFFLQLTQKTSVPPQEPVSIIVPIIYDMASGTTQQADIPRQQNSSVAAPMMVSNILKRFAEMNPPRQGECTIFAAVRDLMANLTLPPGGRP
inactive: erlotinib -0.012 | [1] 0.018 | [2] 0.008 | [3] 0.027 | [4] 0.015 | [5] 0 | [6] -0.066 | [7] -0.014 | [8] -0.042 | IRAK-1-4 Inhibitor I 0.005

KPNA4 (UniProt O00629)
Sequence of UniProt O00629 (O00629 whole entry, looked up): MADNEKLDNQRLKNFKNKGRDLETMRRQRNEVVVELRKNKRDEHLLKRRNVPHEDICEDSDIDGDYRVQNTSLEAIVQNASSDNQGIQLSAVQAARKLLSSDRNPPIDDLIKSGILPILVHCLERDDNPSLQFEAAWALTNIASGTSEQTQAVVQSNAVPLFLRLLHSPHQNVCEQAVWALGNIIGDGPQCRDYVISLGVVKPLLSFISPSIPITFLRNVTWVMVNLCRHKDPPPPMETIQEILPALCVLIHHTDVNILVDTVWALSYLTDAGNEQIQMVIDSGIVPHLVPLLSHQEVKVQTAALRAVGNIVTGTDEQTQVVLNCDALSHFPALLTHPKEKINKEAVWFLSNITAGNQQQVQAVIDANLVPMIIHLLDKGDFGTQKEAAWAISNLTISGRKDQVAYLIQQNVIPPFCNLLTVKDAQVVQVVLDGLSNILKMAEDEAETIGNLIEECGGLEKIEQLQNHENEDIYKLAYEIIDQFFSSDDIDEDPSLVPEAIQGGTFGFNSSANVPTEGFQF
inactive: erlotinib -0.015 | [1] -0.037 | [2] 0.046 | [3] 0.022 | [4] -0.014 | [5] -0.013 | [6] -0.007 | [7] -0.045 | [8] -0.012 | IRAK-1-4 Inhibitor I 0.038

LIMK2 isoform 3 (UniProt P53671)
Sequence of UniProt P53671 (P53671 whole entry, looked up): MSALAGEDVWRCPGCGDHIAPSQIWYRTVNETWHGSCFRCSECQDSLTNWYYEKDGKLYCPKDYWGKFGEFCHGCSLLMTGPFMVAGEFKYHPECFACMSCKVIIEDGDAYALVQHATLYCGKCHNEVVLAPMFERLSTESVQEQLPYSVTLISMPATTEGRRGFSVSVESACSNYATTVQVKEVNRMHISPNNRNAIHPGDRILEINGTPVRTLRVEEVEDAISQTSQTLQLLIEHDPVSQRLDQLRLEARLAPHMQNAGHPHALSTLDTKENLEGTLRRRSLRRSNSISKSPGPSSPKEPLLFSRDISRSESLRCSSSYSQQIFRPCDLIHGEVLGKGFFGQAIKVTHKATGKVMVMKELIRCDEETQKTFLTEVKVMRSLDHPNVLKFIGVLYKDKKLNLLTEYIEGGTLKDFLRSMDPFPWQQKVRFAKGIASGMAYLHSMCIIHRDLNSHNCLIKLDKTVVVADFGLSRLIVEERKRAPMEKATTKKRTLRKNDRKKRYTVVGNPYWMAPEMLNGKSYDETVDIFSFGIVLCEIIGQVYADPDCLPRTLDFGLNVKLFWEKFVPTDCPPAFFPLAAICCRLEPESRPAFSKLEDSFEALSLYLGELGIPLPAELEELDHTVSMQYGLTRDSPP
inactive: erlotinib -0.013 | [1] -0.038 | [2] -0.048 | [3] 0.062 | [4] 0.053 | [5] 0.016 | [6] 0.003 | [7] -0.002 | [8] 0.001 | IRAK-1-4 Inhibitor I -0.031

KIF26A (UniProt Q9ULI4)
inactive: erlotinib 0.117 | [1] -0.053 | [2] -0.089 | [3] 0.012 | [4] -0.022 | [5] -0.019 | [6] 0.159 | [7] 0.108 | [8] 0.249 | IRAK-1-4 Inhibitor I 0.093

MAP2K1 (UniProt Q02750)
inactive: erlotinib 0.016 | [1] 0.04 | [2] -0.026 | [3] -0.02 | [4] -0.012 | [5] -0.006 | [6] 0.188 | [7] 0.105 | [8] 0.077 | IRAK-1-4 Inhibitor I 0.011

LZTR1 (UniProt Q8N653)
inactive: erlotinib 0.051 | [1] 0.099 | [2] -0.018 | [3] -0.015 | [4] 0.022 | [5] -0.005 | [6] -0.071 | [7] 0.066 | [8] 0.106 | IRAK-1-4 Inhibitor I 0.08

MPI (UniProt P34949)
Sequence of UniProt P34949 (P34949 whole entry, looked up): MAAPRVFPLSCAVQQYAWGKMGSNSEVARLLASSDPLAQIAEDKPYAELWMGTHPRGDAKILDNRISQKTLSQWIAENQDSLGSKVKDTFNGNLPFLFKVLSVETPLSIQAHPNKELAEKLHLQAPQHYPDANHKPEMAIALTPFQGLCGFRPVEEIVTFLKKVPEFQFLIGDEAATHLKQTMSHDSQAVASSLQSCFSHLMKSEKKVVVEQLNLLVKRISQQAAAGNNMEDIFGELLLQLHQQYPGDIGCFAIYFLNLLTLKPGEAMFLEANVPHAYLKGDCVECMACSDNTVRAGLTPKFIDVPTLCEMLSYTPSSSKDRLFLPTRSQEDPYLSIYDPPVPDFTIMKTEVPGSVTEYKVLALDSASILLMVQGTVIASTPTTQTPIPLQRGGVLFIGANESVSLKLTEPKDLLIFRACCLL
inactive: erlotinib 0.02 | [1] 0.045 | [2] 0.046 | [3] -0.018 | [4] -0.014 | [5] 0.022 | [6] -0.02 | [7] -0.003 | [8] 0.038 | IRAK-1-4 Inhibitor I 0.035

MFF isoform 2 (UniProt Q9GZY8)
inactive: erlotinib 0.006 | [1] -0.056 | [2] 0.021 | [3] -0.009 | [4] -0.014 | [5] -0.035 | [6] -0.005 | [7] 0.024 | [8] 0.037 | IRAK-1-4 Inhibitor I 0.018

MPZL1 (UniProt O95297)
Sequence of UniProt O95297 (O95297 whole entry, looked up): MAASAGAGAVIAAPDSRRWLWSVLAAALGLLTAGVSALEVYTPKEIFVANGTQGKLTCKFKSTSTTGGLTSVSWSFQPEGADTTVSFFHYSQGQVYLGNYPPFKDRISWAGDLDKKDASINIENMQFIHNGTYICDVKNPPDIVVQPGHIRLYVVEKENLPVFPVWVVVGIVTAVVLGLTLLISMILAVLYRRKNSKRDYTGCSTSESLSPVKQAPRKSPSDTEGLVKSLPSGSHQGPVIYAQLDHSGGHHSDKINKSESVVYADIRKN
inactive: erlotinib -0.057 | [1] 0.068 | [2] -0.036 | [3] 0.003 | [4] -0.042 | [5] 0.017 | [6] -0.005 | [7] 0.015 | [8] -0.04 | IRAK-1-4 Inhibitor I 0.015

MAT2B (UniProt Q9NZL9)
inactive: erlotinib -0.009 | [1] -0.004 | [2] -0.033 | [3] -0.014 | [4] -0.006 | [5] -0.01 | [6] 0.036 | [7] 0.015 | [8] -0.004 | IRAK-1-4 Inhibitor I 0.017

MPP5 (UniProt Q8N3R9)
Sequence of UniProt Q8N3R9 (Q8N3R9 whole entry, looked up): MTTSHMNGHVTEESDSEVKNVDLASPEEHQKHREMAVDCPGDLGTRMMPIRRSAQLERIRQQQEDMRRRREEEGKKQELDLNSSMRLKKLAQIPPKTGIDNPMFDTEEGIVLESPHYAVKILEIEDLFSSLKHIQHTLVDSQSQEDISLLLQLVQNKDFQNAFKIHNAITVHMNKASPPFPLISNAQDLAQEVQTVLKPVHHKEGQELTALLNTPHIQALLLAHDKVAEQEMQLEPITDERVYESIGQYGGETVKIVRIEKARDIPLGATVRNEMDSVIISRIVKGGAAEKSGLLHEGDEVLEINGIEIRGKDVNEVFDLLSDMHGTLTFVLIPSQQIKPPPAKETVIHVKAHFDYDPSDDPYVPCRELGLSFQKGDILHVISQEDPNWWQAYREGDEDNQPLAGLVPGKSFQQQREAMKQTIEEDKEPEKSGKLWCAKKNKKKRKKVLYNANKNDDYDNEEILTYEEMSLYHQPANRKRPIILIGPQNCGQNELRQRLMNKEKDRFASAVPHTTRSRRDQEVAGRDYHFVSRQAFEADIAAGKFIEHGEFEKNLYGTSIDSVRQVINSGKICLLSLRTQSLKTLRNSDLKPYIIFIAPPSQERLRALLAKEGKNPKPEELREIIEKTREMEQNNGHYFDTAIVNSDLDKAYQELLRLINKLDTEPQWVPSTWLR
inactive: erlotinib 0.039 | [1] -0.009 | [2] 0.027 | [3] -0.016 | [4] 0.038 | [5] 0.01 | [6] -0.038 | [7] -0.028 | [8] -0.013 | IRAK-1-4 Inhibitor I 0.085

MRPL46 (UniProt Q9H2W6)
inactive: erlotinib -0.027 | [1] -0.01 | [2] -0.039 | [3] -0.124 | [4] -0.069 | [5] 0.023 | [6] 0.089 | [7] -0.009 | [8] -0.064 | IRAK-1-4 Inhibitor I 0.035

LRRC40 (UniProt Q9H9A6)
inactive: erlotinib -0.014 | [1] 0.009 | [2] 0.004 | [3] -0.002 | [4] -0.028 | [5] -0.015 | [6] -0.014 | [7] -0.036 | [8] -0.011 | IRAK-1-4 Inhibitor I -0.017

MACO1 (UniProt Q8N5G2)
Sequence of UniProt Q8N5G2 (Q8N5G2 whole entry, looked up): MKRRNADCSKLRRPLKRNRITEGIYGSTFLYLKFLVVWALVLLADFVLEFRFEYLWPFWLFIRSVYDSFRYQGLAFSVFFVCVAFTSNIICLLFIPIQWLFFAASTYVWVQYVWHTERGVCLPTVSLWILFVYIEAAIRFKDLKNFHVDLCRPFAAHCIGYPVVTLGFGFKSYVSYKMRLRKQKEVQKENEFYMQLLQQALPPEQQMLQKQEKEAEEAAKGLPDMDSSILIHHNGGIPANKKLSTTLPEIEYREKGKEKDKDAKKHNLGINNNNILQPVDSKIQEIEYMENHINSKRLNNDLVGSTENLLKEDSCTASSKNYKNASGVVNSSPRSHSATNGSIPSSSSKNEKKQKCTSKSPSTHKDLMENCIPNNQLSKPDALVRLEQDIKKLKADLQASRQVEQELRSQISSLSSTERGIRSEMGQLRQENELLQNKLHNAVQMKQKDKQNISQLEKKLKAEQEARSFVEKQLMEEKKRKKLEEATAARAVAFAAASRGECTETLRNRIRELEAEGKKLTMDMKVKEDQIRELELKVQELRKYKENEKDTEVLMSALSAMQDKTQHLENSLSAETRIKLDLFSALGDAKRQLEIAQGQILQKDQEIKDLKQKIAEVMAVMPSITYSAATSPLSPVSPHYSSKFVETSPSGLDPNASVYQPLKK
active: [6] -0.336
inactive: erlotinib -0.072 | [1] -0.009 | [2] -0.005 | [3] -0.161 | [4] 0.062 | [5] -0.022 | [7] 0 | [8] 0.012 | IRAK-1-4 Inhibitor I 0.022

MLST8 (UniProt Q9BVC4)
inactive: erlotinib 0.038 | [1] 0.008 | [2] -0.041 | [3] 0.015 | [4] 0.012 | [5] 0.015 | [6] 0.002 | [7] -0.091 | [8] 0.033 | IRAK-1-4 Inhibitor I -0.001

MAPK6 (UniProt Q16659)
inactive: erlotinib -0.004 | [1] 0.036 | [2] 0.019 | [3] 0.006 | [4] 0.015 | [5] 0.001 | [6] 0.069 | [7] 0.068 | [8] 0.015 | IRAK-1-4 Inhibitor I -0.027

MAP7D3 (UniProt Q8IWC1)
inactive: erlotinib 0.069 | [1] 0.053 | [2] 0.281 | [3] 0.052 | [4] -0.023 | [5] -0.025 | [6] 0.044 | [7] -0.034 | [8] -0.012 | IRAK-1-4 Inhibitor I -0.017

MAPKAPK2 (UniProt P49137)
inactive: erlotinib -0.047 | [1] 0.041 | [2] 0 | [3] 0.192 | [4] 0.003 | [5] 0.013 | [6] 0.026 | [7] -0.02 | [8] 0.018 | IRAK-1-4 Inhibitor I -0.017

MED17 (UniProt Q9NVC6)
inactive: erlotinib -0.017 | [1] 0.062 | [2] 0.019 | [3] 0.065 | [4] -0.017 | [5] 0.014 | [6] -0.055 | [7] -0.007 | [8] -0.03 | IRAK-1-4 Inhibitor I -0.012

LZTS1 (UniProt Q9Y250)
inactive: erlotinib 0.182 | [1] 0.832 | [2] 0.291 | [3] -0.011 | [4] -0.12 | [5] 0.113 | [6] -0.075 | [7] -0.2 | [8] -0.07 | IRAK-1-4 Inhibitor I 0.055

MED12 isoform 2 (UniProt Q93074)
inactive: erlotinib 0.007 | [1] -0.037 | [2] 0 | [3] 0.009 | [4] 0.008 | [5] 0.004 | [6] -0.025 | [7] -0.013 | [8] 0.011 | IRAK-1-4 Inhibitor I -0.035

MOCS1 isoform 8 (UniProt Q9NZB8)
inactive: erlotinib -0.055 | [1] -0.002 | [2] 0.074 | [3] 0.058 | [4] -0.008 | [5] 0.026 | [6] 0 | [7] -0.056 | [8] 0.183 | IRAK-1-4 Inhibitor I 0.02

LUZP1 (UniProt Q86V48)
inactive: erlotinib -0.074 | [1] -0.06 | [2] -0.033 | [3] 0.027 | [4] -0.028 | [5] -0.009 | [6] 0.031 | [7] -0.009 | [8] 0.009 | IRAK-1-4 Inhibitor I 0.085

KRR1 (UniProt Q13601)
Sequence of UniProt Q13601 (Q13601 whole entry, looked up): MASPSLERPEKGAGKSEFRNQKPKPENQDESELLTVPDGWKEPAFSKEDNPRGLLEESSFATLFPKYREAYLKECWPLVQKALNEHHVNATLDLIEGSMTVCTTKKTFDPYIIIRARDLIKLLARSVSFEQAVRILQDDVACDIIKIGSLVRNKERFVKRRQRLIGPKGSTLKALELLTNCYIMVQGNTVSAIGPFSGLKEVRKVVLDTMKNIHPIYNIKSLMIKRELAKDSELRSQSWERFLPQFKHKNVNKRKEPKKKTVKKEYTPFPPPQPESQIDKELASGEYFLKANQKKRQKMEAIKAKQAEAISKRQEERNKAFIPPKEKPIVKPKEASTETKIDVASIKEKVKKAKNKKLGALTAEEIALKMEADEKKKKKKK
inactive: erlotinib 0.016 | [1] -0.232 | [2] -0.007 | [3] -0.019 | [4] 0.009 | [5] -0.01 | [6] 0.045 | [7] -0.032 | [8] 0.06 | IRAK-1-4 Inhibitor I -0.069

MARK2 (UniProt E9PC69)
inactive: erlotinib 0.095 | [1] 0.132 | [2] 0.026 | [3] 0.056 | [4] -0.017 | [5] 0.024 | [6] -0.246 | [7] -0.18 | [8] -0.084 | IRAK-1-4 Inhibitor I -0.076

MRPL12 (UniProt P52815)
inactive: erlotinib 0.046 | [1] -0.02 | [2] -0.013 | [3] 0.041 | [4] -0.015 | [5] -0.015 | [6] 0.014 | [7] -0.007 | [8] 0.077 | IRAK-1-4 Inhibitor I -0.029

MARK1 (UniProt Q9P0L2)
inactive: erlotinib 0.105 | [1] 0.006 | [2] -0.018 | [3] 0.029 | [4] -0.01 | [5] -0.001 | [6] -0.26 | [7] -0.255 | [8] -0.111 | IRAK-1-4 Inhibitor I -0.045
